# The source made the active and inactive calls. Rule as the data show it: active = fold change permeability below about 0.7 or above about 1.3; inactive = in between.
# Assay: modulators of brain endothelial barrier permeability, primary screen, cell-based, FITC-avidin fluorescence, HTS (AID 1963498); also: test concentration not given here
# Conditions: actives lie on both sides
row,Structure (SMILES),fold change permeability
1,COc1ccc(-n2c(SCc3nc(-c4ccc(C)cc4)no3)nnc2-c2ccncc2)cc1,0.8 (inactive)
2,Nc1ccn([C@@H]2O[C@H](CO)[C@@H](O)[C@@H]2O)c(=O)n1,1 (inactive)
3,Brc1c(Br)c(Br)c2[nH]cnc2c1Br,1.2 (inactive)
4,COc1cc(CNC(=O)CCCCCCC(C)C)ccc1O,0.7 (active)
5,O=C1CCC(N2C(=O)c3ccccc3C2=O)C(=O)N1 (centres undefined),1.6 (active)
6,COc1ccccc1-c1cc(Nc2cccc(CS(N)(=O)=O)c2)ncn1,0.9 (inactive)
7,O=[N+]([O-])c1cccc2cn[nH]c12,1 (inactive)
8,CNC(=O)c1cc2c(cn1)[nH]c1ccccc12,0.8 (inactive)
9,CN1C(=O)c2sccc2N(C)c2nc(Nc3ccc(S(N)(=O)=O)cc3)ncc21,1.8 (active)
10,CN(C)C(=O)Nc1cccc(-c2ccc(N(C)C)cc2)c1,1.1 (inactive)
11,COc1ccc2[nH]c([S@@](=O)Cc3ncc(C)c(OC)c3C)nc2c1,0.9 (inactive)
12,O=C(OC1C[C@@H]2CC3C[C@H](C1)N2CC3=O)c1c[nH]c2ccccc12 (some centres undefined),0.8 (inactive)
13,O=C1CCc2cc(OCCCCc3nnnn3C3CCCCC3)ccc2N1,0.9 (inactive)
14,O=C(O)CCCCN(CCc1ccccc1OCc1ccc(CCc2ccccc2)cc1)Cc1ccc(C(=O)O)cc1,1.2 (inactive)
15,C[C@]12CCC(=O)C=C1C=C[C@@H]1[C@@H]2CC[C@@]2(C)[C@H]1CC[C@@]21CCC(=O)O1,1.1 (inactive)
16,COc1ccc(/C=C/C(=O)Nc2ccccc2C(=O)O)cc1OC,1.4 (active)
17,C[C@H](NC(=O)CNC(=O)c1cccc(Cl)c1)c1ccccc1,1.1 (inactive)
18,CCCCN(CCCC)CC(O)c1cc(Cl)cc2c1-c1ccc(Cl)cc1/C2=C/c1ccc(Cl)cc1 (centres undefined),0.9 (inactive)
19,COc1ccc(Cl)cc1C(=O)NCCc1ccc(S(=O)(=O)NC(=O)NC2CCCCC2)cc1,0.7 (active)
20,COc1ccccc1N1CCN(CCCNc2cc(=O)n(C)c(=O)n2C)CC1,1.4 (active)

row,Structure (SMILES),fold change permeability
1,CCOC(=O)C1=C(C)NC(C)=C(C(=O)OC)C1c1cccc(Cl)c1Cl (centres undefined),1.2 (inactive)
2,NC(CCCP(=O)(O)O)C(=O)O (centres undefined),0.9 (inactive)
3,CN1CCN(C2=Nc3ccccc3Cc3ccccc32)CC1,1.2 (inactive)
4,COC(=O)[C@H]1[C@H]2C[C@@H]3c4[nH]c5cc(OC)ccc5c4CCN3C[C@H]2C[C@@H](OC(=O)c2cc(OC)c(OC)c(OC)c2)[C@@H]1OC,1.5 (active)
5,CN1C[C@H](C(=O)N[C@]2(C)O[C@@]3(O)[C@@H]4CCCN4C(=O)[C@H](Cc4ccccc4)N3C2=O)C[C@@H]2c3cccc4[nH]cc(c34)C[C@H]21,1.4 (active)
6,CSc1ccc2c(c1)C(N1CCN(C)CC1)Cc1ccccc1S2 (centres undefined),0.9 (inactive)
7,Cn1ccc2cc3c(cc21)CCN3C(=O)Nc1cccnc1,1.4 (active)
8,CC(C)C(=O)c1c(C(C)C)nn2ccccc12,1.3 (active)
9,CNCCCC12CCC(c3ccccc31)c1ccccc12,0.9 (inactive)
10,CO[C@@]1(NC(=O)CSCC#N)C(=O)N2C(C(=O)O)=C(CSc3nnnn3C)CS[C@@H]21,0.9 (inactive)
11,Nc1nc(N)c2nc(-c3ccccc3)c(N)nc2n1,1.4 (active)
12,NCCCCCC(=O)O,1.1 (inactive)
13,N[C@@H](CCCC(=O)O)C(=O)O,1.1 (inactive)
14,Cc1[nH]c(=O)c(C#N)cc1-c1ccncc1,0.8 (inactive)
15,O=c1[nH]c2cc(Cl)ccc2c(O)c1-c1cccc(Oc2ccccc2)c1,1.4 (active)
16,NOCC(=O)O,0.9 (inactive)
17,O=C(O)c1cc2cc(Cc3cccnc3)ccc2o1,0.8 (inactive)
18,NC(=O)CC[C@H](N)C(=O)O,0.8 (inactive)
19,O=c1c2ccccc2nc2n1CCc1c-2[nH]c2ccccc12,1.8 (active)
